# Assay outcomes (PubChem BioAssay)
# Sampled rows, rich in hits. Any-hit rate of the full collection: about 1.2%.
# NPR1 activator: GC-A (human) enzyme activation; activation, % at 10 µM; 370,000 tested, 0.14% active; HEK293 GC-A cells, cGMP TR-FRET, EC30 ANP; 0% at EC30 ANP, 100% saturating ANP; P16066; in the data active = activation above about 40%
# PLCb3 inh: inhibitors of human phospholipase C beta3; Purified PLC-beta3, fluorogenic substrate, fluorescence; inhibition, % at 12.2 µM; 370,000 tested, 0.18% active; in the data active = inhibition above about 11%;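 also: 0% = median of compound wells on plate and 100% = full blocker control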
# GC-B act: GC-B (human) receptor activation. P20594. HEK293-GC-B cells, CNP EC30, cGMP TR-FRET; 0% at EC30 CNP, 100% saturating CNP. activation, % at 10 µM. 370,000 tested, 0.11% active. AID 1920062;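 active = activation at 10 µM reaching about 35% in either raw or pattern-adjusted values, limit read from the data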
# PLC-gamma1 inh: blocks human PLC-gamma1 enzyme activity; 370,000 tested, 0.84% active; purified PLC-gamma1, fluorogenic substrate, fluorescence; inhibition, % at 12.2 µM; P19174
# Target sequence (P19174 whole entry, looked up): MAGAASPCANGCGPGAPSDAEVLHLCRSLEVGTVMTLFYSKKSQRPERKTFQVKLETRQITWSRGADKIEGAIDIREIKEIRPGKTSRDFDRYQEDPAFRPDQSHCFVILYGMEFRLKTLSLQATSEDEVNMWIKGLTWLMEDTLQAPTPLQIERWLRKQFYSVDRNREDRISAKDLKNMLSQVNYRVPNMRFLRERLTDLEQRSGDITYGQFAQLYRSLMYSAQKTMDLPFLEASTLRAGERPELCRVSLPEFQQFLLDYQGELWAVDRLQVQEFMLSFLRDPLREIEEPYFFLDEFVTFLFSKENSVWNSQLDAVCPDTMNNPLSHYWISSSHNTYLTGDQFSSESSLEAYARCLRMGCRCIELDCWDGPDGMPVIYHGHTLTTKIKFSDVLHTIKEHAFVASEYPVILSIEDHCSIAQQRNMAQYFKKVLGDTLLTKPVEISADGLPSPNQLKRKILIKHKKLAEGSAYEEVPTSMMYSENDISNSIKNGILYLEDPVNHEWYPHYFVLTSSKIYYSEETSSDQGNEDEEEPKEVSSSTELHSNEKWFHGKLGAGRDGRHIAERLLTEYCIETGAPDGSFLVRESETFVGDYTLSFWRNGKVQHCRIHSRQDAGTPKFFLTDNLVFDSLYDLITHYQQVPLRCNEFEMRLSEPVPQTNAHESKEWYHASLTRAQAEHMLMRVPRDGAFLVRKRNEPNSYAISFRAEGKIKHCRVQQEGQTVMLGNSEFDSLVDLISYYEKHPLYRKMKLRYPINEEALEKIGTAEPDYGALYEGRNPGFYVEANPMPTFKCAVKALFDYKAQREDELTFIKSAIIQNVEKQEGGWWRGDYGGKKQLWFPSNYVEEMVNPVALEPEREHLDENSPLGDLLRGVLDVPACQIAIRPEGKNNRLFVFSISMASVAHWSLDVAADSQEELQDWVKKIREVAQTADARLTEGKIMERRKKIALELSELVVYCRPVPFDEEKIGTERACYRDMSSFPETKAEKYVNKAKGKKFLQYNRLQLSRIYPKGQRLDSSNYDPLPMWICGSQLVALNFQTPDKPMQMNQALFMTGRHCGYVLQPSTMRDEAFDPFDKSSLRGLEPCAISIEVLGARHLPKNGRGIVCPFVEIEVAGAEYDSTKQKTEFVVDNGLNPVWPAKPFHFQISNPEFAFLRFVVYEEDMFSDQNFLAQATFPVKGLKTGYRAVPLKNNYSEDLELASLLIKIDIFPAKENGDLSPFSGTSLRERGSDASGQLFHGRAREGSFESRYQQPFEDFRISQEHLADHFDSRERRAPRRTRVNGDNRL
# PLCg1 ctr: PLC-gamma1 inhibition, counter-screen for PLC-beta3 hits. shares compounds with PLC-gamma1 inh. purified PLC-gamma1, fluorogenic substrate, fluorescence. inhibition, % at 12.3 µM. 3,300 tested, 3.1% active. AID 743258
# PLCbeta3 conf: confirmation of human PLC-beta3 inhibitors; purified PLC-beta3, fluorogenic substrate fluorescence; inhibition, % at 12.3 µM; shares compounds with PLC-gamma1 inh; AID 743261; 3,300 tested, 1% active; in the data active = inhibition above about 11%
# * marks the source's active call; other numbers are inactive results; · = not tested or not shown. Rule as the data show it, unless noted: active = inhibition above about 9.5%; inactive = the rest.
SMILES,NPR1 activator,PLCb3 inh,GC-B act,PLC-gamma1 inh,PLCg1 ctr,PLCbeta3 conf
COc1cc(C(=O)Nc2ccc(Br)cc2C(=O)c2cc(OC)c(OC)c(OC)c2)cc(OC)c1OC,-8,9,1,15*,-1,-8
O=C(N/C(=C\c1ccccc1)C(=O)N1CCCCCC1)c1ccccc1,0,0,-1,9.6*,-3,-1
N#C/C(=C\c1ccccc1)C(=O)NNS(=O)(=O)c1cccc([N+](=O)[O-])c1,2,1,3,11*,2,6
C=CCN1c2ccccc2[C@]23C[C@@H](C(=O)OC)N(C(=O)C4CCC4)C2=NC(C(=O)OC)=C(C(=O)OC)[C@H]13,-15,1,-19,-1,·,·
COc1ccc(/C=N/NS(=O)(=O)c2ccc(C)cc2)cc1OC(=O)c1ccccc1,0,-1,3,11*,-3,-1
Cc1ccc(CNCC(O)(c2ccccc2)c2ccc(Cl)cc2)cc1 (stereo not drawn),-41,5,-18,2,·,·
O=c1[nH]nc(-c2ccc(NCCCO)c([N+](=O)[O-])c2)c2ccccc12,-5,3,0,13*,-2,-6
N/C(=N\OC(=O)CCCc1ccccc1)c1cccnc1,1,12*,2,7,-8,-4
COc1ccc(S(=O)(=O)N2CCC(N3CCCCC3)CC2)cc1,-2,5,6,9.7*,-1,-1
Cc1ccc(CCNC(=O)CS(=O)Cc2nc(-c3ccccc3Cl)oc2C)cc1 (stereo not drawn),-7,-3,-1,9.7*,-6,-4
CCc1ccc(C(=O)CSc2nc3cc(S(=O)(=O)N4CCOCC4)ccc3n2CC)cc1,-3,-3,0,-3,·,·
CCN1C(=O)[C@H]2[C@@H](c3ccc(Cl)cc3)N3C(=O)CN(CCOC)C(=O)[C@@]3(Cc3ccccc3)[C@H]2C1=O,-4,0,-4,-2,·,·
NC(N)=N/N=C(\N=Nc1ccccc1)c1cccc2cccnc12,-9,0,-6,5,·,·
COc1ccc(C(=O)Nc2cccc([N+](=O)[O-])c2)cc1Br,5,11*,-7,1,5,0
O=c1c(=O)n(O)c2ccccc2n1O,0,-1,-2,13*,-6,-2
Cc1[nH][nH]c(=O)c1C=NCc1cccs1,2,1,5,3,·,·
CC(=O)NCCNc1nc2c(-c3cccc(C(F)(F)F)c3)nnn2c2ccccc12,8,-56,5,-40,·,·
COC(=O)NC(NC(=S)Nc1ccc([N+](=O)[O-])cc1)C(Cl)(Cl)Cl (stereo not drawn),6,12*,10,5,5,7
COc1ccc([N+](=O)[O-])cc1NS(=O)(=O)c1ccccc1,1,4,-5,1,·,·
O=C(N/N=C/c1cccnc1)c1ccc([N+](=O)[O-])cc1,-12,5,-13,16*,-2,2
S=C(Cc1ccc(-c2ccccc2)cc1)N1CCOCC1,2,-4,-4,9.9*,-7,-3
Cc1ccc(C)c(NC2CCCCC2NS(=O)(=O)c2ccccc2)c1 (stereo not drawn),-4,-4,-2,0,·,·
CN(C)S(=O)(=O)c1cc(C(=O)NCC2CCCO2)c(Cl)cc1Cl (stereo not drawn),-1,6,1,9.5*,-1,3
CN1CCN(NC(=O)c2ccc(F)cc2)CC1,2,-1,-2,1,·,·
COc1ccc(/C=N/Nc2nnc(Cc3ccc(OC)c(OC)c3)c(=O)[nH]2)cc1OC,-1,11*,-11,4,3,4
SMILES,NPR1 activator,PLCb3 inh,GC-B act,PLC-gamma1 inh,PLCg1 ctr,PLCbeta3 conf
CCOCCCNC(=O)/C(C#N)=C/c1cc(OC)c(O)c([N+](=O)[O-])c1,-4,8,-8,13*,-2,-1
O=C(c1ccc(CS(=O)Cc2cccc(Cl)c2)o1)N1CCN(c2ccc(F)cc2)CC1 (stereo not drawn),-4,1,1,-3,·,·
COc1ccc2nc(NC(=O)C3CCCN(S(=O)(=O)c4cccc5nonc45)C3)sc2c1 (stereo not drawn),-3,-3,-22,10*,0,-9
CCN(CC)CCCNC(=O)c1ccccc1C,4,-3,8,1,·,·
CSc1ccccc1NC(=O)Cn1c(-c2cscn2)nc2ccccc21,-6,8,4,9.8*,-7,0
COc1ccc(NC(=O)CN(c2ccc(OC)c(Cl)c2)S(=O)(=O)c2ccccc2)c(OC)c1,-1,-4,-13,11*,-3,1
CCOc1ccc(N2CC(C(=O)Nc3cccc(S(=O)(=O)N4CCCCC4)c3)CC2=O)cc1 (stereo not drawn),-2,7,-1,11*,-8,-5
CSc1cc(SC)ncn1,2,12*,13,5,-6,-1
CCO[C@H]1OC(C(=O)Nc2ccccc2)=C[C@@H](c2ccc(C(F)(F)F)cc2)[C@@H]1CCCO,-4,7,4,10*,-3,4
C[C@H](CO)N1C[C@H](C)[C@H](CN(C)Cc2ccc(F)cc2)Oc2ncc(Br)cc2C1=O,1,5,0,1,·,·
O=C(NCc1ccccn1)c1ccc(Cl)c(S(=O)(=O)N2CCCCCC2)c1,-6,-9,-2,9.9*,-10,-7
CC(CN1CCOCC1)OC(=O)c1cccc(Br)c1 (stereo not drawn),-5,12*,-10,5,-1,1
Cc1nc2ccccc2n1Cc1ccc(Cl)cc1,9,-5,0,0,·,·
CCOc1cc(/C=N/Nc2ncnc(Cl)c2N)ccc1O,-4,-10,-1,-6,·,·
CCOC(=O)c1cc(-c2csc(-c3cccc(Cl)c3)n2)on1,19,-14,1,-1,·,·
O=C(OCC(=O)C12CC3CC(CC(C3)C1)C2)c1ccccn1,2,-1,1,5,·,·
O=S1(=O)C[C@H](N2CCC[C@@H]2CO)[C@@H](COCc2ccccc2)N1,2,0,5,-2,·,·
CCC(C)(C)NC(=O)C(c1ccco1)N(C(=O)c1csnn1)c1cccc(F)c1 (stereo not drawn),2,0,2,0,·,·
O=C(Nc1ccncc1)c1ccc2c(c1)C(=O)N(CC1CCCO1)C2=O (stereo not drawn),-3,5,6,11*,-3,1
CCn1nc(C)c(/C=N/NC(=O)Cn2nnnc2N)c1C,7,-5,-1,-1,·,·
O=C(NCc1ccccc1Cl)c1ccc(CS(=O)Cc2ccc(Cl)cc2)o1 (stereo not drawn),0,-5,-4,9.5*,2,7
